According to PubChem BioAssay (Tox21):
Inconclusive results are not listed. Active and inactive are the calls of the source. The call rests on the fitted dose curve; in most records, active means well fitted cell-killing curve with a large enough effect in the repeat runs; inconclusive means weak or mixed curves; inactive means flat fitted curve, though single readings scatter.

Assay: qHTS RealTime-Glo MT Cell Viability Assay in HepG2 cells - 32 hour (AID 1224877); further: nearly all actives have a fitted effect of over 55% in size
Settings: RealTime-Glo luminescence; series mostly up to 76.8 µM; activity change, negative = cytotoxic: at the top concentration
Text: U.S. Tox21 Program National Center for Advancing Translational Sciences [NCATS] NIH Chemical Genomics Center [NCGC] U.S. Environmental Protection Agency [EPA] National Institutes of Environmental Health Sciences [NIEHS] National Toxicology Program [NTP] U.S. Food and Drug Administration [FDA] Tox21 Assay Overview: Measure of cell viability is critical in the cell-base assay. Analysis of cell viability is necessary for the characterization of cell responses to cytotoxic drugs and environmental stress. A RealTime-Glo MT Cell Viability Assay to monitor cell viability in real time of continues cell culture during 40 hours of compound treatment was used to screen Tox21 10K library compounds in HepG2 cells. The RealTime-Glo MT Cell Viability Assay is a nonlytic, homogeneous, bioluminescent method to measure cell viability in real time using a simple, plate-based method. The assay involves adding NanoLuc luciferase and a cell-permeant prosubstrate to cells in culture. Viable cells reduce the proprietary prosubstrate to generate a substrate for NanoLuc luciferase. This substrate diffuses from cells into the surrounding culture medium, where it is rapidly used by the NanoLuc Enzyme to produce a luminescent signal. The signal correlates with the number of viable cells, making the assay well suited for cytotoxicity studies.
Tox21 Assay Protocol Summary: The mixture of HepG2 cell suspension and reagents were dispensed at 600cells/6 ul/well in 1536-well tissue culture treated black solid bottom plates using a Multidrop dispenser. After the assay plates were incubated at a 37 C/5% CO2 incubator for 5 hours, 23 nL of compounds dissolved in DMSO, positive and negative controls was transferred to the assay plate by a pintool work station. The plates were incubated at 37 C for 40 hours. The luminescence intensity were measured at 0h, 8h, 16h, 24h, 32h and 40h time points using ViewLux plate reader during compound treatment.
On the % scale 0 is the no-effect control and ±100 the full control effect; potency means the concentration at half of the fitted maximal effect.

Structure (SMILES) | activity change, negative = cytotoxic | Potency
CN(C)C1CSSSC1 | 1.59% (inactive) | –
CC(=O)/C=C/c1ccc2c(c1)OCO2 | -9.48% (inactive) | –
Cc1cc(C(F)(C(F)(F)F)C(F)(F)F)ccc1NC(=O)c1cccc(I)c1C(=O)NC(C)(C)CS(C)(=O)=O | -10% [at 35.3 µM] (inactive) | –
COP(=O)(CCC(=O)NCO)OC | 3.27% (inactive) | –
CCN(CC)C(=S)[S-].CCN(CC)C(=S)[S-].[Zn+2] | – | 13.7 µM (active)
COC[C@H](C)N(C(=O)CCl)c1c(C)csc1C | -5.71% (inactive) | –
O=C(O)c1cc[c]([Hg][Cl])cc1 | – | 24.5 µM (active)
CC1(C)[C@H](C(=O)O[C@H](C#N)c2cccc(Oc3ccccc3)c2)[C@@H]1/C=C(\Cl)C(F)(F)F | – | inactive
CC(=[OH+])/C=C(/C)[O-].CC(=[OH+])/C=C(\C)[O-].CC(=[OH+])/C=C(\C)[O-].[Al] | 10.1% (inactive) | –
CCc1nn(C)c(C(=O)NCc2ccc(C(C)(C)C)cc2)c1Cl | -15.4% (inactive) | –
Oc1ccc(I)cc1 | -0.942% (inactive) | –
CCCN(CC)CC1COC2(CCC(C(C)(C)C)CC2)O1 (stereo not given) | -2.17% (inactive) | –
N#Cc1ccccc1Cl | 10.1% (inactive) | –
CCOC(=O)OC1=C(c2cc(C)ccc2C)C(=O)NC12CCC(OC)CC2 (stereo not given) | -7.23% (inactive) | –
ClC1=C(Cl)[C@]2(Cl)[C@@H]3[C@@H](Cl)[C@H](Cl)C[C@@H]3[C@@]1(Cl)C2(Cl)Cl | -12.4% (inactive) | –
c1ccc(OCC2CO2)cc1 (stereo not given) | 1.47% (inactive) | –
Nc1c(Oc2ccccc2)cc(O)c2c1C(=O)c1ccccc1C2=O | -0.398% [at 35.3 µM] (inactive) | –
CCN | 1.99% (inactive) | –
COc1ccc(/C(=C/C(=O)N2CCOCC2)c2ccc(Cl)cc2)cc1OC | -7.25% (inactive) | –
CCOc1cc(C(C)(C)C)ccc1C1COC(c2c(F)cccc2F)=N1 (stereo not given) | -12.7% [at 35.3 µM] (inactive) | –

Structure (SMILES) | activity change, negative = cytotoxic | Potency
CC(C)(C)c1cc([N+](=O)[O-])cc(C(C)(C)C)c1O | -27.6% (inactive) | –
CC(C)(C)OO | 6.26% (inactive) | –
C[C@@H](Oc1ccc(Cl)cc1Cl)C(=O)O | 4.66% (inactive) | –
O=C(CBr)c1ccc(O)cc1 | -9.52% (inactive) | –
CC(C)(COCC1CO1)COCC1CO1 (stereo not given) | 11% (inactive) | –
CCCCOP(=O)(CCCC)OCCCC | 3.95% (inactive) | –
BrC(Br)Br | -0.374% (inactive) | –
CC(C)CCCCCCCOP(=O)(Oc1ccccc1)Oc1ccccc1 | -18.5% (inactive) | –
O=C(CCl)Nc1ccccc1 | -25.7% (inactive) | –
CN(C)c1ccc(N=Nc2ccccc2)cc1 | -15.1% (inactive) | –
c1ccc2c(c1)[nH]c1cnccc12 | 0.143% (inactive) | –
Nc1ccccc1C(=O)OC/C=C/c1ccccc1 | -9.49% (inactive) | –
O=c1ssc(Cl)c1Cl | – | 21.9 µM (active)
CCOP(=S)(OCC)SCS(=O)(=O)C(C)(C)C | -10.5% (inactive) | –
CCCCCCCCCCCCCN1CC(C)OC(C)C1 (stereo not given) | 1.89% (inactive) | –
CC(C)CC(C)(c1ccc(O)cc1)c1ccc(O)cc1 | -11% (inactive) | –
CCS(=O)(=O)c1cccnc1S(=O)(=O)NC(=O)Nc1nc(OC)cc(OC)n1 | 0.478% (inactive) | –
Cc1cc(SCc2sc(-c3ccc(C(F)(F)F)c(F)c3)nc2C)ccc1OCC(=O)O | -18.4% (inactive) | –
Clc1ccc(C(c2ccc(Cl)cc2)C(Cl)(Cl)Cl)cc1 | – | inactive
O=c1oc2ccccc2c(O)c1Cc1c(O)c2ccccc2oc1=O | -8.76% [at 35.3 µM] (inactive) | –
